Several values for one entry are separate records, joined by “and”; a condition that tells them apart may be missing. Equal entries are not always repeated. In all, about 16,000 compounds went through this assay and about 120 (0.75%) were called active. About 4% were inconclusive and are not listed. Calls come from the whole dose curve; as a rule, active = well fitted inhibition curve with a large enough effect; inconclusive = small, poorly fitted or top-dose-only effect; inactive = no such curve, though single readings can be large or run the other way. What follows is part of a selection rich in actives, with near analogues and random picks from the rest. More than one record can exist for a structure, and the calls need not agree.
target: Rap guanine nucleotide exchange factor 3 (Homo sapiens) (UniProt O95398); assay: Validation qHTS for antagonist of cAMP-regulated guanine nucleotide exchange factor 3 (EPAC1); conditions: EPAC1 Rap1B-BODIPY-GDP exchange, fluorescence; series mostly up to 150 µM; activity change, negative = inhibition: at the top concentration; note: nearly all actives have a fitted effect of over 75% in size
Sequence (O95398 whole entry, looked up): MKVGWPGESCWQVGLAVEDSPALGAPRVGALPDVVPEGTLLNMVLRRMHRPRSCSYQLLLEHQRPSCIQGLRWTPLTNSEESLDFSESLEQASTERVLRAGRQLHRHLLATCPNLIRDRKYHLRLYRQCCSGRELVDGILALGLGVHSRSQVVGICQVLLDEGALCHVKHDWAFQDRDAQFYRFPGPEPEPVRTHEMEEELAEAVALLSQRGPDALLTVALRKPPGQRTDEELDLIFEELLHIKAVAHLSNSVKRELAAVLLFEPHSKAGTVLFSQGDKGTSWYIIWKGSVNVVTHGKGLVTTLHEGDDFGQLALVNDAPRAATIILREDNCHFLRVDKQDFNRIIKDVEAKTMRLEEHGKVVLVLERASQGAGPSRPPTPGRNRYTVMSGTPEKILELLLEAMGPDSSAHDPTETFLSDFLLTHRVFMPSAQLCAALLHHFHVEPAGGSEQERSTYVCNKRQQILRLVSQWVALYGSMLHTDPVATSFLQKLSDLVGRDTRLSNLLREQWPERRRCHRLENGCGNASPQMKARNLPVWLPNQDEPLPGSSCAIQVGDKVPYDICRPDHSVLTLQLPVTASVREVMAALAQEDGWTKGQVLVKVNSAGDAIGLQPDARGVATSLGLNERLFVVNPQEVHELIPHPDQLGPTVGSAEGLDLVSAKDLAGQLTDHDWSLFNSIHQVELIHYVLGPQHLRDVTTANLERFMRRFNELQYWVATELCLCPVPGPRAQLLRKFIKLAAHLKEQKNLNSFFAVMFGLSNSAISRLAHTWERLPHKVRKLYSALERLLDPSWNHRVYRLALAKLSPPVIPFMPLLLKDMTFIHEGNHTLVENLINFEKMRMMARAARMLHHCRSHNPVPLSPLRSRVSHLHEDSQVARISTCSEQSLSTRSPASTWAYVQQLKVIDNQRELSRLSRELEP
Description: Assay Provider (PI): Xiaodong Cheng Ph.D.
The University of Texas Medical Branch, […], TX
In multi-cellular eukaryotic organisms, the effects of cAMP are transduced by two ubiquitously-expressed intracellular cAMP receptors, the classic protein kinase A/cAMP-dependent protein kinase (PKA/cAPK) and the more recently discovered exchange protein directly activated by cAMP/cAMP-regulated guanine nucleotide exchange factor (EPAC/cAMP-GEF). Both PKA and EPAC are ubiquitously expressed in all tissues, and an increase in intracellular cAMP levels will lead to the activation of both PKA and EPAC. Therefore, careful dissections of the individual role and relative contribution of EPAC and PKA within the overall cAMP signaling in various model systems are critical for further elucidating the mechanism of cAMP signaling. To date no EPAC-specific antagonists and agonist, as well as isoform-specific agonists have been reported, and developing EPAC-specific pharmacological probes to determine the physiological functions that EPAC play in the overall cAMP-mediated signaling remains a major challenge within the research field. Furthermore, identified regulators of EPAC may lead to new mechanism-based therapeutic strategies specifically targeting the EPAC / cAMP-signaling components as EPAC has been implicated to play important roles in major human pathological conditions such as diabetes, heart disease, and cancer.
This qHTS will be used to screen the Molecular Libraries Small Molecule Repository (MLSMR) as a concentration-titration series using the NCGC unique quantitative screening (qHTS) platform to find activators for EPAC1. In addition, this assay will also be used as a counterscreen for the EPAC2 qHTS. This fluorescent based assay is developed and validated for EPAC1 that measures exchange using EPAC effector Rap1 complex with BODIPY-GDP, a GDP analog with a tethered fluorophores. Activators are identified by monitoring the change in fluorescence signal as the exchanged free BODIPY-GDP has a reduced fluorescence compared to Rap1-bound BODIPY-GDP. Increase in signal (activation) is the desired outcome for the EPAC1 agonist while no activity in this assay is desired for the EPAC2 agonist counterscreen.
[1] de Rooij, J., Zwartkruis, F. J., Verheijen, M. H., Cool, R. H., Nijman, S. M., Wittinghofer, A., and Bos, J.L. (1998) Nature 396, 474-477.
Briefly, three uL of reagents (100 nM EPAC1, 250 nM RAP1B-BODIPY-GDP, 50 uM GDP) were dispensed into a 1536-well Greiner black solid-bottom medium binding assay plate. Controls and test compounds (23 nL) were transferred to the plate via a Kalypsys pin tool equipped with a 1536-pin array. The plates were centrifuged at 1,000 rpm for 15 seconds followed by 5 minute incubation at room temperature. The assay plates were read at 5 minute intervals for 30 minutes in the ViewLux plate reader using 480nm excitation and 540nm emission filters. The results were normalized to the […] positive control ATA and DMSO.
Potency is the fitted concentration of half-maximal effect.

| SMILES | Potency | activity change, negative = inhibition |
| --- | --- | --- |
| OC1(c2cccnc2)CCN(Cc2ccc3c(c2)CN(Cc2cc4ccccc4s2)CCO3)CC1 |  | -8.5% (inactive) |
| CC(C)C(N)C(=O)NC(Cc1c[nH]c2ccccc12)C(=O)O (configuration not stated) |  | 18.5% (inactive) |
| Cc1c(-c2ccccc2)oc2cc(O)ccc2c1=O |  | -1.8% (inactive) |
| CCOc1ccc(S(=O)(=O)O)c2cccnc12 |  | 11.2% (inactive) |
| Cc1ccc(C(=O)Nc2ccc(S(=O)(=O)O)c3cc(S(=O)(=O)O)cc(S(=O)(=O)O)c23)cc1NC(=O)c1cccc(NC(=O)Nc2cccc(C(=O)Nc3cc(C(=O)Nc4ccc(S(=O)(=O)O)c5cc(S(=O)(=O)O)cc(S(=O)(=O)O)c45)ccc3C)c2)c1 |  | -22% [at 75.8 µM] (inactive) |
| O=C(Cn1cccn1)N1CCOc2c(cc(-c3ncc(C(F)(F)F)cc3Cl)cc2OCC2CCCO2)C1 (configuration not stated) |  | 24.5% (inactive) |
| C[C@]12C[C@H](O)CC(CO)(CO)C1[C@H](O)C[C@@]13CC4[C@@H](CC12)[C@@]4(C)C3 (some centres not stated) |  | 22.1% (inactive) |
| Cc1ncc2c(c1CNC(=O)c1ccsc1)CCN(C(=O)c1c(F)cccc1Cl)C2 |  | 8.26% (inactive) |
| Cc1ccc(C2(O)CCN(CCCC(=O)c3ccc(F)cc3)CC2)cc1 |  | 26.2% (inactive) |
| COc1cc(/C=C/C(=O)c2cccs2)cc(OC)c1OC |  | -2.5% (inactive) |
| Nc1nc2c(nc(Br)n2[C@@H]2O[C@H]3COP(=O)(O)O[C@H]3[C@@H]2O)c(=O)[nH]1 |  | -21.7% (inactive) |
| Cc1cc(C)cc(C(=O)N(C)[C@H](Cc2ccc(-c3ccccc3)cc2)C(=O)N[C@@H](Cc2c[nH]c3ccccc23)C(=O)O)c1 | 112 µM (active) |  |
| COc1cc2c(cc1OC)C1C(=O)c3ccc4c(c3OC1CO2)C=CC(C)(C)O4 (configuration not stated) |  | -27.3% (inactive) |
| O=c1c(-c2ccccc2)nc2cncnc2n1Cc1ccccc1 |  | 2.28% (inactive) |
| CCC(=O)c1c(O)cc(O)cc1O |  | 18.2% (inactive) |
| O=C(c1cnsn1)N1CCOc2ccc(CN3CCOCC3)cc2C1 |  | 8.76% (inactive) |
| COc1cc(O)c(C(=O)c2ccccc2)cc1S(=O)(=O)O |  | 21.5% (inactive) |
| [N-]=[N+]=Nc1nc2c(N)ncnc2n1C1OC(CO)C(O)C1O (configuration not stated) |  | -15.6% (inactive) |
| CC(C)=CCc1c2c(c(O)c3c(=O)c(O)c(-c4ccccc4)oc13)C=CC(C)(C)O2 |  | 13.9% (inactive) |
| Cc1cc(C(=O)NCc2nc(-c3ccccc3NC(=O)C3CCCO3)oc2C)nc(C)n1 (configuration not stated) |  | 3.75% (inactive) |
| COc1cc(=O)n2c(c1C(=O)N(C)Cc1ccsc1)CCN(Cc1c(C)nc3sccn13)CC2 | inactive |  |

| SMILES | Potency | activity change, negative = inhibition |
| --- | --- | --- |
| Cc1c(C(=O)N(C)CC2CCCN(C)C2)cnn1-c1nccc(-c2ccco2)n1 (configuration not stated) |  | 10.4% (inactive) |
| O=C1CC[C@@H](CN(Cc2cccnc2)C2CCN(c3ccc(NC(=O)c4cnccn4)cc3)CC2)N1 |  | -4.84% (inactive) |
| C/C1=C2N=C(/C=C3N=C(/C(C)=C4\[N-]C(C(CC(N)=O)C4(C)CCC(=O)NCC(C)OP(=O)([O-])OC4C(CO)OC(n5cnc6cc(C)c(C)cc65)C4O)C4(C)N=C1C(CCC(N)=O)C4(C)CC(N)=O)C(CCC(N)=O)C\3(C)C)C(CCC(N)=O)C/2(C)CC(N)=O.[CH3-].[Co+3] (configuration not stated) | 50.1 µM (active) |  |
| COc1ccc2c3c1O[C@H]1C[C@H](O)C=C[C@@]31CCN(C)C2 |  | -4.36% (inactive) |
| Oc1ccc(Cl)cc1Sc1cc(Cl)ccc1O |  | -15.1% (inactive) |
| O=C(/C=C/c1ccc(O)c(O)c1)OC(Cc1ccc(O)c(O)c1)C(=O)O (configuration not stated) | inactive and 100 µM (active) |  |
| CC(=O)/C=C/c1ccc2c(c1)S(=O)(=O)N(C1CCCC1)[C@H]2CC(C)=O | 56.2 µM (active) |  |
| Cc1cnc(-n2ncc(C(=O)NCCN3CCOCC3)c2C2CC2)nc1-c1cccs1 | inactive |  |
| CCCOC(=O)c1cc(O)c(O)c(O)c1 |  | -15.6% (inactive) |
| CC(C)C[C@@H](CO)N1CCN(CCc2ccccc2)CCC1=O | inactive |  |
| N#Cc1cccc(NC(=O)N2CCC3(CC2)CCN(C(=O)c2cnccn2)CC3)c1 |  | 12.3% (inactive) |
| CCOc1nc2cccc(C(=O)OC(C)OC(=O)OC3CCCCC3)c2n1Cc1ccc(-c2ccccc2-c2nn[nH]n2)cc1 (configuration not stated) | 89.1 µM (active) |  |
| Nc1cc(N)cc(N)c1 | 44.7 µM (active) |  |
| C=CC(C)(C)c1[nH]c2ccccc2c1C1=C(O)C(=O)C(c2c[nH]c3c(CC=C(C)C)cccc23)=C(O)C1=O | 56.2 µM (active) |  |
| Nc1nc2c(c(=O)[nH]1)N(C=O)C(CNc1ccc(C(=O)NC(CCC(=O)O)C(=O)O)cc1)CN2 (configuration not stated) |  | 12.1% (inactive) |
| CCCc1c(OCCCCc2nn[nH]n2)ccc(C(C)=O)c1O | inactive |  |
| Nc1nc2c(nc(Sc3ccc(Cl)cc3)n2C2OC(CO)C(O)C2O)c(=O)[nH]1 (configuration not stated) |  | 19.8% (inactive) |
| COc1ccc(-c2nc3cnc(Nc4cccc(OC)c4)nc3n(Cc3cccs3)c2=O)cc1 | 100 µM (active) |  |
| CN(C)c1ccc(/C=C/C=C/c2ccnc3ccccc23)cc1 | inactive |  |
| Nc1ccc(O)cc1 | inactive |  |
| O=C1C=CC2=C3c4cc(O)c(O)cc4C[C@]3(O)COC2=C1 |  | -29.8% (inactive) |

Source: PubChem BioAssay AID1645882 (National Center for Advancing Translational Sciences (NCATS), 2021)
